Compound activity as filed in PubChem BioAssay.
gsp antagonist – qHTS for Antagonists of gsp, the Etiologic Mutation Responsible for Fibrous Dysplasia/McCune-Albright Syndrome: qHTS; gsp-mutant cells, cAMP HTRF, 30 min; Potency, µM (titrated, usually from 76.9 µM), hits mostly inhibitors; hit rate 0.4% among 340,000; AID 624288, 2012; calls by dose curve; cell line not stated here;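 note: intracellular cAMP measured with PDE inhibitor Ro 20-1724 present during compound exposure; nearly all actives have a fitted effect of over 65% in size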
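HTRF cAMP measurement after 30 min RT detection following 30 min, 37C compound treatment alongside […] (added as 300 uM solution) in G418-selected cells seeded at 2000/well and grown 16–24 h.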
RXFP1 agonist – qHTS Assay for Agonists of the Relaxin Receptor RXFP1; HEK293T-RXFP1 cAMP TR-FRET, 30 min; response scale: percent of porcine relaxin response, buffer zero; Potency, µM (top dose mostly 57.5 µM), actives largely listed as activators; hit rate 0.3% among 370,000; active = well fitted activation curve with a large enough effect; inconclusive = small, poorly fitted or top-dose-only effect; note: nearly all actives have a fitted effect of over 60% in size
Target sequence (Q9HBX9 whole entry, looked up): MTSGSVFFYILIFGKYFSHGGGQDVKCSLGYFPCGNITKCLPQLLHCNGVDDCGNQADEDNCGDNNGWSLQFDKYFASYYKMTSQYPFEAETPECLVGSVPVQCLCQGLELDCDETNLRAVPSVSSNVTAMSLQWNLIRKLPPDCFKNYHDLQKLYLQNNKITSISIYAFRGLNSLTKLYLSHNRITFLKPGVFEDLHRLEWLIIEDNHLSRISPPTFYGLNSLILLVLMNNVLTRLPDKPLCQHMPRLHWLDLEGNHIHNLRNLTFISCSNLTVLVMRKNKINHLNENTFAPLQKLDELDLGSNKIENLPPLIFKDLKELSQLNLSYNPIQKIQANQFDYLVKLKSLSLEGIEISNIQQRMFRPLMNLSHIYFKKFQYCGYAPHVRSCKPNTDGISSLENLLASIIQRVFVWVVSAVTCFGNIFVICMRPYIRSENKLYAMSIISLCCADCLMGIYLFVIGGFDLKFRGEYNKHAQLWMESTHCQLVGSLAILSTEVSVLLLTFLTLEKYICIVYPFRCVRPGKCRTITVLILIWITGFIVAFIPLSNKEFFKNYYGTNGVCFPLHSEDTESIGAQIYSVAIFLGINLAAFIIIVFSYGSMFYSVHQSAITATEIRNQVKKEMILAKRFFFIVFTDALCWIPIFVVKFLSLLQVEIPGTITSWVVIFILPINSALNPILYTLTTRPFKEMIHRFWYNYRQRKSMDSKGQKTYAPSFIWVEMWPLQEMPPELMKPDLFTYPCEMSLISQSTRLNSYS
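HEK293T cells stably expressing RXFP1 were pretreated with the PDE4 inhibitor Ro 20174, exposed to compounds for 30 min at 37C, lysed, and cAMP was read by TR-FRET. Data normalized to buffer (basal) and 29 nM porcine relaxin (100%).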
RXFP1 antag – qHTS Assay for Antagonists of the Relaxin Receptor RXFP1. activity change, negative = inhibition, % at 57.5 µM. HEK293-RXFP1, relaxin-stimulated cAMP HTRF, 30 min; stronger effect = lower value. hit rate 0.59% among 350,000. Relaxin receptor 1 (Homo sapiens), Q9HBX9;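 active = activity change of -60% or lower, but not beyond a set lower limit; inconclusive = change between -60% and -40%, or beyond the set limit; inactive = change above -40%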
gsp ag – qHTS for Agonist of gsp, the Etiologic Mutation Responsible for Fibrous Dysplasia/McCune-Albright Syndrome: qHTS; gsp mutant cells, cAMP HTRF, 30 min; Potency, µM (titrated, usually from 76.9 µM), usual class: activators; hit rate 0.13% among 340,000; AID 624287, 2012; active = well fitted activation curve with a large enough effect; inconclusive = small, poorly fitted or top-dose-only effect, or another doubt; inactive = no such curve, though single readings can be large or run the other way; cell line not stated here;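 note: phosphodiesterase inhibitor Ro 20-1724 added with compounds to block cAMP breakdown; nearly all actives have a fitted effect of over 60% in size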
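Cells stably selected in G418 were plated at 2000/well, grown 16-24 hr, then given compounds in DMSO with the PDE inhibitor […] (300 uM solution added) for 30 min at 37C; cAMP was read by HTRF.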
Akt phos inh – HTS Assay for Inhibitors of Akt Phophorylation: Primary Screen; Neuro2A IGF-stimulated pAkt S473 HTRF, 20 min; stronger effect = lower value; activity change, % for hits at 50 µM; hit rate 0.32% among 360,000; in the data active = activity change below about -80%; inconclusive = mostly about -51% to -80%
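Neuro2A cells in DMEM with 0.5% FBS, overnight at 37 deg C, given compound at single 50 µM final, then IGF (6 nM final) for 20 min at 37 deg C. Lysed; phospho-Akt Ser473 by HTRF after 24 h, 665/615 ratio.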
A number is an active result; [ ] = remark or other dose. Hits are enriched below; roughly 1.3% of the tested compounds scored in any of these assays.

How did CCCCN1C(C(=O)c2ccccc2)=C(OC(C)=O)c2ccccc2S1(=O)=O do in these assays?
RXFP1 agonist: inactive; RXFP1 antag: -63

Results for CCc1nn2c(=O)cc(COC(=O)c3cccs3)nc2s1 ?
RXFP1 agonist: inactive; RXFP1 antag: inactive

What do the screens show for `CCc1ccc(N(CC)C(=O)c2ccc3c(Cl)c4c(nc3c2)CCC4)cc1`?
gsp antagonist: inactive; RXFP1 agonist: inactive; RXFP1 antag: -76; gsp ag: inactive; Akt phos inh: inactive

Results for COc1ccccc1-c1c(-c2ccc(OCC(=O)NN)cc2O)n[nH]c1C(F)(F)F ?
gsp antagonist: inactive; RXFP1 agonist: inactive; RXFP1 antag: inactive; gsp ag: inactive; Akt phos inh: inactive

How did O=S(=O)(NCc1nc2cccnc2n1Cc1ccccc1)c1ccc2c(c1)CCCC2 do in these assays?
RXFP1 agonist: inactive; RXFP1 antag: inactive

Results for COc1ccc(OC)c(CN2CCCCCC2)c1 ?
gsp antagonist: inactive; RXFP1 agonist: inactive; RXFP1 antag: -119.5; gsp ag: inactive; Akt phos inh: inactive

Results for CN(Cc1cccc(F)c1)CC(O)COCc1ccccc1Cl (stereo not given) ?
gsp antagonist: 11.2µM; RXFP1 agonist: inactive; RXFP1 antag: inactive; gsp ag: inactive; Akt phos inh: inactive

What do the screens show for `Cc1ccccc1Cn1c(=O)n(CCCC(=O)NCc2ccco2)c(=O)c2sccc21`?
gsp antagonist: inactive; RXFP1 agonist: inactive; RXFP1 antag: inactive; gsp ag: inconclusive; Akt phos inh: inactive

How did Oc1cccc(C2c3[nH]c4ccccc4c3CCN2Cc2ccc3c(c2)CCO3)c1 (stereo not given) do in these assays?
gsp antagonist: inactive; RXFP1 agonist: inactive; RXFP1 antag: -60.8; gsp ag: inactive[15.4 µM]; Akt phos inh: inactive

Results for CCOC(=O)N1CCN(C(=O)c2ccc(Cn3c(=S)[nH]c4cc5c(cc4c3=O)OCO5)cc2)CC1 ?
gsp antagonist: inconclusive; RXFP1 agonist: inactive; RXFP1 antag: -92; gsp ag: inactive; Akt phos inh: inactive

How did Cc1ccc(Cl)cc1N(C)C(=O)c1cnc(N2CCOCC2)c2ccccc12 do in these assays?
RXFP1 agonist: inactive; RXFP1 antag: inactive

Results for CCOc1ccc(N(CCCCO)C(=S)NC(=O)c2ccc(C)c(Br)c2)cc1 ?
gsp antagonist: inconclusive; RXFP1 agonist: inactive; RXFP1 antag: -90; gsp ag: inactive[15.4 µM]; Akt phos inh: inactive

How did O=c1c2sc3ccccc3c2n(Cc2cccc(Cl)c2)c(=O)n1Cc1ccc(F)cc1 do in these assays?
RXFP1 agonist: inactive; RXFP1 antag: inactive

How did COc1cc(OC)c(NC2(c3ccccc3)C(=O)c3ccccc3C2=O)cc1Cl do in these assays?
RXFP1 agonist: inactive

How did O=C1NC(=S)S/C1=C/c1ccc(Oc2cnccn2)cc1 do in these assays?
gsp antagonist: 11µM; RXFP1 agonist: inactive; RXFP1 antag: inactive; gsp ag: inactive[15.4 µM]; Akt phos inh: inactive

What do the screens show for `CC(c1ccccc1)N1CCC(CNC(=S)Nc2cccc(Cl)c2)C1` (stereo not given)?
gsp antagonist: inactive; RXFP1 agonist: inactive; RXFP1 antag: inconclusive; gsp ag: 28µM; Akt phos inh: inactive

How did CCc1nn(CC(=O)Nc2ccc(NC(C)=O)cc2)c(=O)c2cc3sccc3n12 do in these assays?
RXFP1 agonist: inactive; RXFP1 antag: inactive

Results for Cn1cc(/C=C2\SC(=O)N(c3ccccc3)C2=O)c2ccccc21 ?
gsp antagonist: 45µM; RXFP1 agonist: inactive; RXFP1 antag: inactive; gsp ag: inactive[15.4 µM]; Akt phos inh: inactive

What do the screens show for `O=C(Cc1ccc(Cl)cc1)N/N=C/c1cccc(O)c1`?
gsp antagonist: 50µM; RXFP1 agonist: inactive; RXFP1 antag: inactive; gsp ag: inactive; Akt phos inh: inactive

What do the screens show for `Cc1ccc2cc(CN(C(=O)c3ccco3)c3ccccc3C)c(=O)[nH]c2c1`?
gsp antagonist: inactive; RXFP1 agonist: inactive; RXFP1 antag: inactive; gsp ag: inconclusive; Akt phos inh: -112%

Results for CCOC(=O)c1c(C)[nH]c(C)c1S(=O)(=O)N1CCCC(C(=O)N2CCN(c3cccc(Cl)c3)CC2)C1 (stereo not given) ?
RXFP1 agonist: inactive; RXFP1 antag: inactive

How did CC(C)(C)c1cc(C=O)cc(C(C)(C)C)c1O do in these assays?
RXFP1 antag: inactive

How did COc1ccc(-c2[nH]ncc2Oc2ccccc2OC)c(O)c1 do in these assays?
gsp antagonist: 12.6µM; RXFP1 agonist: inactive; RXFP1 antag: inactive; gsp ag: inactive; Akt phos inh: inactive

How did Cc1cc(C)n(C(=O)CNc2ccccc2Cl)n1 do in these assays?
gsp antagonist: inactive; RXFP1 agonist: inactive; RXFP1 antag: inactive; gsp ag: inconclusive; Akt phos inh: -127%

How did CCN(CC)C(=O)C1CN2CCc3cc(OC)c(OC)cc3C2CC1OC(C)=O (stereo not given) do in these assays?
RXFP1 antag: inactive

How did O=C(Nc1cccc(F)c1)c1ccc(-c2ccccc2)s1 do in these assays?
RXFP1 agonist: inactive; RXFP1 antag: inactive

How did COc1ccc(NC(=O)Nc2ccc3c(c2)N(C)C(=O)CS3)cc1Cl do in these assays?
gsp antagonist: 50.1µM; RXFP1 agonist: inactive; RXFP1 antag: inconclusive; gsp ag: inactive; Akt phos inh: inactive

Results for CC1(CCC#N)N=C(SCCC#N)N(c2ccccc2)C1=O (stereo not given) ?
gsp antagonist: inactive; RXFP1 agonist: inactive; RXFP1 antag: inactive; gsp ag: inactive; Akt phos inh: -117%

Results for COc1cccc(CNC(=O)CN(c2ccc(C)cc2)S(=O)(=O)N(C)C)c1OC ?
RXFP1 agonist: inactive

What do the screens show for `COC(=O)c1sc2cccc(F)c2c1S(=O)(=O)Nc1ccc(N(C)C)cc1`?
RXFP1 agonist: inactive; RXFP1 antag: inactive

Results for COc1ccc(CNC(=O)c2nc(Cn3nc(C)c(Br)c3C)no2)cc1OC ?
RXFP1 agonist: inactive

Results for Cc1ccc2nc(SCC(=O)N/N=C/c3ccco3)cc(C)c2c1 ?
gsp antagonist: inactive; RXFP1 agonist: inactive; RXFP1 antag: inactive; gsp ag: inactive[15.4 µM]; Akt phos inh: inactive

Results for COc1ccc(C(C(=O)NC2CCCC2)N(C(=O)c2ccco2)c2cc3c(cc2C(C)=O)OCO3)cc1OC (stereo not given) ?
gsp antagonist: inactive; RXFP1 agonist: inactive; RXFP1 antag: inactive; gsp ag: inactive[15.4 µM]; Akt phos inh: inactive

What do the screens show for `Cc1ccc(C)c(SCC(=O)Nc2cccc(S(=O)(=O)N3CCOCC3)c2)c1`?
gsp antagonist: inactive; RXFP1 agonist: inactive; RXFP1 antag: inactive; gsp ag: inactive[15.4 µM]; Akt phos inh: inactive
